# ZTA DNA inh: ZTA (EBV) inhibition in EBNA-1 counter-screen; inhibition, % at 11 µM; AID 2234; ZTA-DNA binding, fluorescence polarization; hit rate 0.15% among 320,000; in the data active = inhibition above about 33%
# Target sequence (P03206 whole entry, looked up): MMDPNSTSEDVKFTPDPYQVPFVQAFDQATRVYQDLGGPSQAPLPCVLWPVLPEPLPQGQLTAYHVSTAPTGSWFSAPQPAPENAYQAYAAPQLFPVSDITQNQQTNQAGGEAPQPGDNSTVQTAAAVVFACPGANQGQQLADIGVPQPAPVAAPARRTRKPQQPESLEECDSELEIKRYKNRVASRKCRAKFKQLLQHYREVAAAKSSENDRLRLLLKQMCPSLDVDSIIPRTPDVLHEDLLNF
# MEX-5 binding: C. elegans MEX-5 TCR-2 RNA binding activity; Q9XUB2; MEX-5/FITC-TCR2 RNA binding, fluorescence polarization; hits give low values; activity score (negative = inhibition of binding), % at 10 µM; hit rate 0.38% among 300,000; AID 1832;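 active = inhibition past about -25% in most replicates, and total fluorescence under double the plate's negative control median, limit read from the data; inconclusive = replicates evenly split on the limit, or fluorescence at least double controls; inactive = too little inhibition in most replicates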;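 also: 0% = DMSO and -100% = 5 µM competing unlabeled TCR2 RNA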
# EBV gp42 block: blocks Epstein-Barr virus glycoprotein 42 binding | Q1HVG2 | Fluorescence polarization binding assay, mP read-out | inhibition, % (tested at 21.74 µM) | hit rate 0.42% among 220,000 | AID 1085; in the data active = inhibition above about 50%
# Target sequence (Q1HVG2 whole entry, looked up): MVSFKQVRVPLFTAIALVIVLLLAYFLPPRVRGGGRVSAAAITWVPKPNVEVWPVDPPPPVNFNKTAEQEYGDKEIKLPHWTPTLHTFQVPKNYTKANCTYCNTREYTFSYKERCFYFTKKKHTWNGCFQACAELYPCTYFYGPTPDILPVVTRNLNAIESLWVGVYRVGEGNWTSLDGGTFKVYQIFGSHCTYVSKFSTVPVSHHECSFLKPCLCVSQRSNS
# EBNA-1 inh: blocks EBNA-1 binding to DNA; EBNA-1 DNA binding, fluorescence polarization; inhibition, % at 14.8 µM; hit rate 0.34% among 300,000; AID 1950; in the data active = inhibition above about 28%
# Active calls of the source: *; ? = inconclusive; / = no result shown; + = active, no number. Rows were chosen to be rich in hits. Some 1% of all compounds tested hit in one or more screens of this group.
SMILES,ZTA DNA inh,MEX-5 binding,EBV gp42 block,EBNA-1 inh
CC(C)NC[C@H](O)c1ccc(O)c(O)c1,-1,/,/,-2
Oc1ccc(Br)cc1/C=N/n1c(-c2ccccc2)n[nH]c1=S,4,4,/,0
CSC1=NSC2=NC(=O)/C(=C/c3coc4ccccc4c3=O)C(=N)N12,21,/,74*,2
Cc1cc2ccccn2c1C(=O)c1ccc(N/N=C/c2ccc(C(=O)O)cc2)c([N+](=O)[O-])c1,/,/,65*,/
COc1ccc(NC(=O)C2(c3ccc(NC(=O)c4ccc(C)cc4)cc3)CCCC2)cc1,-14,3,-4,3
CCOC(=O)C1(CCOc2ccccc2)CCN(C(=O)CCSC)CC1,37*,-1,/,-1
O=C(CN(c1ccccc1)S(=O)(=O)c1ccccc1)N/N=C/c1ccc(OC2CSC2)cc1,4,0,9,55*
COc1cc(C2CC(C(F)(F)F)n3ncc(C(=O)O)c3N2)cc(OC)c1OC (stereo not given),-9,1,173*,-12
CCCCNC(=O)c1cc2c(=O)n3cccc(C)c3nc2n(Cc2ccncc2)c1=N,-1,-41*,8,19
C=CCn1c(C)cc(C(=O)COC(=O)COc2ccccc2C#N)c1C,10,-1,90*,6
CN(C)c1ccc(C=Nc2ccc(N(C)C)cc2)cc1,+,-2,-35,+
Cc1ccc(NC(=O)c2sc3nc4c(c(-c5ccco5)c3c2N)CCC4)cc1,-9,-55*,9,-2
COc1cc(/C=C2/S/C(=N/S(=O)(=O)Cc3ccccc3)NC2=O)c([N+](=O)[O-])cc1OC,27,-4,-3,3
O=C(Nc1cc2c3c(c1)CC(=O)N3CCC2)C1CC1,-4,1,/,2
Cc1c(N)cccc1-n1cnnn1,13,1,-3,11
O=C(NCC(O)c1ccccc1)c1cccs1 (stereo not given),-8,2,/,4
CC(Oc1ccc(Br)cc1)C(=O)N(C)CC(=O)Nc1ccc(N2CCOCC2)cc1 (stereo not given),-5,0,/,-5
Cc1[nH][nH]c(=O)c1C(c1ccc(-c2ccccc2C(=O)O)o1)c1c(C)[nH][nH]c1=O,-20,-35*,-21,-8
CCn1cc(C(=O)NCc2ccccn2)c(=O)c2cc(S(=O)(=O)N3CCCCC3)ccc21,/,-72*,111*,/
Cc1[nH]c(C)c(S(=O)(=O)NCc2ccc(F)cc2)c1C(=O)N1CCCC1,3,1,/,-4
COc1ccc(NC(=O)Nc2cccnc2)cc1,-4,3,5,1
CCOc1cc(/C=C2\SC(=Nc3ccc(CC)cc3)NC2=O)ccc1OCC(=O)O,19,-44*,/,5
O=C(CCCCCn1c(=S)[nH]c2cc3c(cc2c1=O)OCO3)N1CCN(C(=O)c2ccco2)CC1,14,-2,-20,14
CCN(CC)CCOC(=O)c1ccc(NC(=S)NC(=O)/C=C/c2ccco2)cc1,-5,1,/,-9
Cc1ccccc1-n1c(SCc2c(C)noc2C)nnc1-c1cccnc1,-10,-17,89*,-9
SMILES,ZTA DNA inh,MEX-5 binding,EBV gp42 block,EBNA-1 inh
CC(OC(=O)CNC(=O)c1ccc(Cl)c(Cl)c1)C(=O)N1CCOCC1 (stereo not given),14,3,/,8
C#CCOCCOCCOCCNc1nc(N2CCN(C(=O)CCCCCCCCCCNC(=O)[C@H](CCCCN)n3cc(C[C@@H](C)CC)nn3)CC2)nc(N2CCN(C(=O)CCCCCCCCCCNC(=O)[C@H](CCCN=C(N)N)n3cc(C[C@@H](C)CC)nn3)CC2)n1,70*,/,/,10
COc1cc(/C=C2\C(=O)NN(c3ccccc3)C2=O)cc([N+](=O)[O-])c1O,6,-30*,-16,-13
CCOC(=O)[C@H]1[C@H]2COc3ccc(OC)cc3[C@@H]2N2C(=O)c3ccc(Cl)cc3NC(=O)[C@@]12C,-1,/,/,13
CC(=O)OCCCNc1cc(Sc2nc3ccccc3s2)c2nonc2c1[N+](=O)[O-],-22,-10,78*,0
Cc1cc(C)c(NC(=O)CSc2nnnn2-c2cccnc2)c(C)c1,-1,1,/,0
O=C(O)C1Nc2c(Cl)cc(Cl)cc2C2C=CCC12 (stereo not given),15,-73*,/,17
O=C(Nc1nc2ccccc2[nH]1)Nc1ccccc1F,0,1,/,3
COc1cccc(CC2(CO)CCN(Cc3ccc(NC(C)=O)cc3)CC2)c1,5,-1,0,0
COc1ccc(-c2cn3nc4c(nc3n2)CCCC4)cc1,/,/,96*,/
O=C(NN1C(=O)/C(=C/C=C/c2ccco2)SC1=S)c1ccncc1,74*,-15,-9,51*
CC(C)(C)OC(=O)NC(Cc1ccccc1)C(=O)N1CCC(C(=O)NCC(=O)Nc2ccc(F)cc2)CC1 (stereo not given),7,-57*,/,-2
Cc1c(C(=O)NCC2CCCO2)oc2ccc(Br)cc12 (stereo not given),-5,1,/,4
O=C1CN(C(=S)NC(=O)c2ccccc2[N+](=O)[O-])CCN1,-4,2,/,0
O=C(Nc1ccnn1C1CCN(Cc2cc(Cl)ccc2O)CC1)C1CC1,2,-1,/,-11
O=C(Cn1c(=O)n(CCC(=O)N2CCCCC2)c(=O)c2sccc21)NCc1ccccc1,0,0,/,-4
COc1cccc(-c2nn(-c3ccc(F)cc3)cc2C(=O)NCC2CCCO2)c1 (stereo not given),7,1,/,6
Cc1[nH][nH]c(=O)c1C(c1ccc(O)c([N+](=O)[O-])c1)c1c(C)[nH][nH]c1=O,-6,-48*,-3,-2
Cc1ccccc1S(=O)(=O)Cc1ccc(C(=O)NCCCN2CCC(C)CC2)o1,-17,0,/,-3
COc1ccc(-c2cc(C(=O)NCc3ccc(Cl)cc3)no2)cc1OC,13,2,-8,-3
CCCC1=NN2C(=N)/C(=C\c3ccc(SCc4ccco4)o3)C(=O)N=C2S1,61*,-16,-25,50*
CCCCNC(=O)CN1C(=O)c2cccc(N)c2C1=O,/,-9,63*,/
COc1ccc(NC(=O)CCN2CCC(C)CC2)cc1,-11,1,-11,-20
COc1cccc(/C=N/NC(=O)c2ccc(=O)[nH]n2)c1O,-6,-35*,-13,0
CCC(=O)N1CCc2cc(S(=O)(=O)CCC(=O)Nc3ccc(C)cn3)ccc21,4,-1,-17,1
SMILES,ZTA DNA inh,MEX-5 binding,EBV gp42 block,EBNA-1 inh
CCCC1=NN2C(=N)/C(=C\c3cc(C)n(Cc4ccccc4)c3C)C(=O)N=C2S1,2,1,-15,-1
CC(=O)Nc1ccc(NC(=O)/C=C/c2ccc3c(c2)OCO3)cc1,-10,1,-12,-4
CCCCC1=CC2=C(c3ccco3)C(=O)C(C)(OC(=O)c3ccc(OC)cc3)C(=O)C2=CN1CCOC (stereo not given),22,-5,13,10
COc1ccc(C(=O)NCC(c2ccco2)N(C)C)cc1S(=O)(=O)NCc1ccc(Cl)cc1 (stereo not given),-4,/,/,/
CCOC(=O)C1CCN(C(=O)c2ccc(OCC(=O)Nc3ccc(OCC)cc3)c(OC)c2)CC1,5,1,/,0
COc1ccccc1NC(=O)c1sc2nc(Cc3ccccc3)cc(C(F)(F)F)c2c1N,9,-143*,74*,0
Cc1ccc(-c2nc(C=Nc3ccc(O)cc3)c(O)o2)cc1,/,-37*,30,/
CCN1CCN(CCNC(=O)c2ccc(CS(=O)c3ccc(Br)cc3)o2)CC1 (stereo not given),-1,-1,/,8
Oc1c(Br)cc(Br)c(/C=N/n2c(-c3ccccc3)n[nH]c2=S)c1Br,17,-37*,/,7
COc1ccc(SCCN2CC[C@@H](C(C)(C)C)CCC2=O)cc1,-16,/,/,/
NC(=O)c1ccc(NC(=O)CNC(=O)c2sc3ccccc3c2Cl)cc1,12,/,/,/
